According to PubChem BioAssay (NCATS):
Inconclusive results are not listed. The source made the active and inactive calls. Unless noted, calls come from the whole dose curve; as a rule, active = well fitted curve in either direction with a large enough effect (not every such curve was filed as active); inconclusive = small, poorly fitted or top-dose-only effect, or another doubt; inactive = flat fitted curve, though single readings scatter.

Key:
[1] = target: Lysosomal acid glucosylceramidase (Homo sapiens) (UniProt P04062); assay: Glucocerebrosidase-p2 (AID 348; in the data active = potency below about 10 µM; note: potency is the fitted concentration of half-maximal effect); details: purified GBA, blue fluorogenic substrate, 40 min
Method in brief: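 Compounds titrated from 0.6 nM upwards against 0.2 nM enzyme in pH 5.9 citric acid/KH2PO4, taurocholate, tween-20; blue fluorogenic substrate 80 uM, 40 min room temperature, stopped and read Ex 365/Em 440 for AC50.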

[2] = AP1 Signaling Pathway (AID 357); details: ME-180 AP-1-bla reporter, EGF-induced, beta-lactamase ratio, 5 h; at 7.69 µM (top of the series) unless noted;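 note: ME-180 reporter cells stimulated with EGF at its EC50 level; % is set by controls: 0 for no effect and ±100 for the full control effect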
Method in brief: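 Beta-lactamase reporter under AP-1 response element, ME-180 background. Stimulus: EC50 EGF. Compound exposure 5 h, 37 °C. Detection: CCF4, 2.5 h RT, 460/530 nm. Values: AC50 from titration.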

[3] = target: Cytochrome P450 1A2 (Homo sapiens) (UniProt P05177); assay: p450-cyp1a2 (AID 410; calls by dose curve; note: potency is the fitted concentration of half-maximal effect;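 for activity change, negative = inhibition: -100% = full effect of reference inhibitor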); details: recombinant CYP1A2, luciferin-ME demethylation, luminescence; series mostly up to 11.4 µM
Method in brief: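 Inhibition was calculated relative to 57 uM furafylline (full inhibition). The reaction used human CYP1A2 at 20nM with Luciferin-ME at its Km, 100uM, driven by an NADPH-regenerating system for 60 min at room temperature.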

[4] = Stat Signaling Pathway (AID 446); details: ME-180 SIE beta-lactamase reporter, IL-6 stimulated, 5 h; at 7.69 µM (top of the series) unless noted;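 note: ME-180 cervical cancer cells given 40 pM IL-6 alongside compound; SIE-controlled beta-lactamase reporter measured as 460/530 nm FRET emission ratio; % is set by controls: 0 for no effect and ±100 for the full control effect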
Method in brief: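 ME-180 SIE-bla cells; overnight plating; cpd + IL-6 40 pM, 5 h, 37 C; LiveBLAzer 2.5 h RT; 460/530 nm emission ratio. Normalized to 300 pM IL-6 and 125 nM JAK inhibitor controls.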

[5] = target: Glucocorticoid receptor (Homo sapiens) (UniProt P04150); assay: GR-GFP Redistribution (AID 450;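 active = compounds whose dose series gives a full or clear partial fitted curve of increased nuclear translocation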; note: potency is the fitted concentration of half-maximal effect); details: U2OS GR-GFP nuclear translocation, laser cytometry, 2 h
[6] = target: Glucocorticoid receptor (Homo sapiens) (UniProt P04150); assay: GR-EFC Redistribution (AID 451; calls by dose curve; note: potency is the fitted concentration of half-maximal effect); details: CHO-K1 GR-EFC translocation, beta-gal luminescence, 2 h
Method in brief: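 CHO-K1 cells stably expressing nuclear-localized β-gal enzyme acceptor and GR fused C-terminally to the enzyme donor fragment; ligand-driven nuclear translocation restores β-gal by complementation. Compounds titrated up to 46 uM final, 2 h at 37 °C; luminescence read.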

[7] = target: Mitogen-activated protein kinase 10 (Mus musculus) (UniProt Q61831); assay: JNK3 AlphaScreen Assay (AID 530); details: JNK3 lysate, c-Jun phosphorylation; series mostly up to 11.4 µM;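 note: kinase came from lysate of stimulated human HepG2 cells; signal reports phosphorylation of biotinylated GST-cJun 1-79 at Ser73 with 10 µM ATP; % is set by controls: 0 for no effect and ±100 for the full control effect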
Method in brief: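 JNK3 came from HepG2 lysates pre-activated with IL-1beta and TNF-alpha and phosphorylated biotinylated GST-cJun (1-79) at 10 uM ATP, pH 7.6, room temperature. Compounds were titrated. AlphaScreen signal used anti-phospho-cJun (Ser73) antibody.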

[8] = target: 3',5'-cyclic-AMP phosphodiesterase 4B (Homo sapiens) (UniProt Q07343); assay: qHTS Assay for Inhibitors of PDE-IV (AID 607; active = well fitted activation curve with a large enough effect in the main read-out, with a control signal flat, not every such curve was filed as active; note: % of control where 0% means no effect); details: HEK293 ACTOne CNG channel cells, membrane potential fluorescence; series mostly up to 22.9 µM
Method in brief: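 ACTOne HEK293 cells carry a modified cAMP-gated CNG channel and express endogenous PDE4; plated 1000 cells/well, compounds up to 22.9 uM final. Membrane-potential dye fluorescence (ex 535/em 590) was read; parental cells received 10 uM forskolin + 100 uM RO 20-1724.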

[9] = target: Cytochrome P450 3A4 (Homo sapiens) (UniProt P08684); assay: qHTS Assay for Activators of Cytochrome P450 3A4 (AID 885; active = well fitted curve in the direction sought with a large enough effect; an effect the other way counts as inactive or inconclusive; note: nearly all actives have a fitted effect of over 65% in size); details: recombinant CYP3A4, Luciferin-PPXE luminescence, 60 min; series mostly up to 11.4 µM
Method in brief: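 20nM CYP3A4 + 25uM Luciferin-PPXE (=KM), 200mM KPO4; cpd 10 min RT; NADPH regen, 60 min RT; stop w/ detection buffer, 20 min; luminescence. Normalized to 57 uM ketoconazole.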

[10] = target: Cytochrome P450 2D6 (Homo sapiens) (UniProt P10635); assay: qHTS Assay for Inhibitors and Substrates of Cytochrome P450 2D6 (AID 891; active = well fitted curve in the direction sought with a large enough effect; an effect the other way counts as inactive or inconclusive; note: potency is the fitted concentration of half-maximal effect; nearly all actives have a fitted effect of over 60% in size); details: recombinant CYP2D6, luciferin-ME EGE luminescence; series mostly up to 11.4 µM
Method in brief: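 Human CYP2D6 (5 nM) with 30 uM Luciferin-ME EGE (at Km) in 100 mM KPO4, compound preincubated 10 min, then NADPH regeneration system for 60 min at room temperature. Luciferin read by luminescence; normalized to 1.43 uM quinidine.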

[11] = target: Cytochrome P450 2C9 (Homo sapiens) (UniProt P11712); assay: qHTS Assay for Inhibitors and Substrates of Cytochrome P450 2C9 (AID 883; active = well fitted curve in the direction sought with a large enough effect; an effect the other way counts as inactive or inconclusive; note: nearly all actives have a fitted effect of over 60% in size; note: potency is the fitted concentration of half-maximal effect; for activity change, negative = inhibition: % is set by controls: 0 for no effect and ±100 for the full control effect); details: recombinant CYP2C9, luciferin-H luminescence, 60 min; series mostly up to 11.4 µM
Method in brief: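 A luminogenic readout tracked human CYP2C9 (10nM) converting deoxyluciferin (100uM, at KM) in 25mM KPO4 during 60 min at 37C with regenerated NADPH. Values normalized to 57uM sulphaphenazole as complete inhibition.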

[12] = target: Cytochrome P450 2C19 (Homo sapiens) (UniProt P33261); assay: qHTS Assay for Inhibitors and Substrates of Cytochrome P450 2C19 (AID 899; active = well fitted curve in the direction sought with a large enough effect; an effect the other way counts as inactive or inconclusive; note: potency is the fitted concentration of half-maximal effect; nearly all actives have a fitted effect of over 60% in size); details: recombinant CYP2C19, luciferin-H EGE luminescence; series mostly up to 11.4 µM
Method in brief: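 NADPH-dependent conversion of Luciferin-H EGE (10uM, at KM) by 5nM enzyme in 50mM KPO4, 60 min at 37C following 10 min compound preincubation. Stopped with luciferin detection buffer; luminescence read after 20 min.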

[13] = qHTS Assay for Identification of Small Molecule Agonists for Hypoxia Response Element Signaling Pathway (AID 914; active = well fitted activation curve with a large enough effect in the signal ratio, with a control signal flat, not every such curve was filed as active; the % refers to the signal ratio; note: % of control where 0% means no effect); details: ME-180 (cervical carcinoma) HRE-bla reporter, beta-lactamase ratio, CoCl2, 17 h; activation: hits give high values
Method in brief: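 HRE-bla ME-180 cells with beta-lactamase reporter under hypoxia response element, compounds with EC50 CoCl2 for 17 hours at 37 C. CCF4 substrate, 460nm/530nm emission ratio gave %Activity; AC50 from titration series.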

Chain of Lysosomal acid glucosylceramidase (Homo sapiens) (P04062 whole entry, looked up): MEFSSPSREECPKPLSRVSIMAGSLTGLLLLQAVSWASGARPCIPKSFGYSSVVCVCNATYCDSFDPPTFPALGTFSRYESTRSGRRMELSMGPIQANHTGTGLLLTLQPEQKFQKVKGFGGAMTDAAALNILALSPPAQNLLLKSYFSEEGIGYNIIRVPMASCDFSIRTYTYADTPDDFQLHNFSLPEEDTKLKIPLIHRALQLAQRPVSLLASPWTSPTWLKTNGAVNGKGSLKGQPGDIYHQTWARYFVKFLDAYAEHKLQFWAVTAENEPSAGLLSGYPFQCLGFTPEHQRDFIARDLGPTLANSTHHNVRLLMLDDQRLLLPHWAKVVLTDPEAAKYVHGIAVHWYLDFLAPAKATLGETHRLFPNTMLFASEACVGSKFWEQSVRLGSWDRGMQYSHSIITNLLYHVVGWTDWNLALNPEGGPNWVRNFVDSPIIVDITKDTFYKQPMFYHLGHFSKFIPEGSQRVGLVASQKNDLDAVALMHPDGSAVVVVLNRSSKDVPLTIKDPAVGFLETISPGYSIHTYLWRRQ
Chain of Cytochrome P450 2C9 (Homo sapiens) (P11712 whole entry, looked up): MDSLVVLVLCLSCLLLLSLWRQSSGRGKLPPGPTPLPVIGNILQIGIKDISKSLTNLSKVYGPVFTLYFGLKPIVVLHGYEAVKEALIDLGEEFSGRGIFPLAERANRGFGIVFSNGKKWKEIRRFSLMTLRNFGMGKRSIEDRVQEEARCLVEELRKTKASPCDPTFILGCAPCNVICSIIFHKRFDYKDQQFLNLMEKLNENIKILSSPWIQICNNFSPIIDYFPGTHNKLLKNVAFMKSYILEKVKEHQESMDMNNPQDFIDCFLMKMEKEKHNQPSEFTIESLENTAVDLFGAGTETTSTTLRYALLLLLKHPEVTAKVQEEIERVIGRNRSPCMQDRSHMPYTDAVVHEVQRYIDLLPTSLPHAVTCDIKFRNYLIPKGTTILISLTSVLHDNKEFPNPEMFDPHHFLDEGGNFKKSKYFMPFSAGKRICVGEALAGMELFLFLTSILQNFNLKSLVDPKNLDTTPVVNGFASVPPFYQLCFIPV
Chain of Cytochrome P450 3A4 (Homo sapiens) (P08684 whole entry, looked up): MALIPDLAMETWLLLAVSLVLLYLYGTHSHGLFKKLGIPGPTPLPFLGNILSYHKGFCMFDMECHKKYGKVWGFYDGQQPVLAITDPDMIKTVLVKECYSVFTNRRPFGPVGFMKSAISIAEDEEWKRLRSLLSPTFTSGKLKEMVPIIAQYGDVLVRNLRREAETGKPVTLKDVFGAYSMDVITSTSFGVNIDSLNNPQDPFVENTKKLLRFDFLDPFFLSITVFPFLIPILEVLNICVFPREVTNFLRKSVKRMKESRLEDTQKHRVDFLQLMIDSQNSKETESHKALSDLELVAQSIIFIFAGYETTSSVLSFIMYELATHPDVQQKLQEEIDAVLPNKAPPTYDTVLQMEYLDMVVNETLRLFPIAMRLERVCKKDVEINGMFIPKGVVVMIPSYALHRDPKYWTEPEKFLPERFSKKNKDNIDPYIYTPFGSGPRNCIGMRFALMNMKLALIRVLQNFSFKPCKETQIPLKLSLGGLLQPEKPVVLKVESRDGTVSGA
Chain of Glucocorticoid receptor (Homo sapiens) (P04150 whole entry, looked up, the tested form may be a part): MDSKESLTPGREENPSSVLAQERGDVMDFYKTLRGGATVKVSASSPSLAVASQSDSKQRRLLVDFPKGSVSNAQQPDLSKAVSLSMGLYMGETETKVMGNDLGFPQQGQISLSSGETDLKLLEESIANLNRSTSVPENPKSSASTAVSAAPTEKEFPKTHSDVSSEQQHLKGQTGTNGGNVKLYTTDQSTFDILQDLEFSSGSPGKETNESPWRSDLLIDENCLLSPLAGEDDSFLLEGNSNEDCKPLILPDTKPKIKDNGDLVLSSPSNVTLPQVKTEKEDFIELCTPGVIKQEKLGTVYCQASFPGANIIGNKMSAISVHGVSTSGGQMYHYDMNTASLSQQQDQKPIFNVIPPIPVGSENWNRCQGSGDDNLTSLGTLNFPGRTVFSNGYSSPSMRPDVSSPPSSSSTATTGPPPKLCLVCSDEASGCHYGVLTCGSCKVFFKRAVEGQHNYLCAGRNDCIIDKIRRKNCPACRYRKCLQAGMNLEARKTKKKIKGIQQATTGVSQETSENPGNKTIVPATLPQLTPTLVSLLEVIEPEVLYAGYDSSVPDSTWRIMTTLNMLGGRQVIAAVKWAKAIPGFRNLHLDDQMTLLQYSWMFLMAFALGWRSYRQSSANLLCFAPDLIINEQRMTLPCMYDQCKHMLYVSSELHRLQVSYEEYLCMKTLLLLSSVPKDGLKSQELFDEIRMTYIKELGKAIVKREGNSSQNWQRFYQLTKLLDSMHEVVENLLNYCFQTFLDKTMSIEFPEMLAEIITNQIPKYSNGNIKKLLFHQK
Chain of Cytochrome P450 2C19 (Homo sapiens) (P33261 whole entry, looked up): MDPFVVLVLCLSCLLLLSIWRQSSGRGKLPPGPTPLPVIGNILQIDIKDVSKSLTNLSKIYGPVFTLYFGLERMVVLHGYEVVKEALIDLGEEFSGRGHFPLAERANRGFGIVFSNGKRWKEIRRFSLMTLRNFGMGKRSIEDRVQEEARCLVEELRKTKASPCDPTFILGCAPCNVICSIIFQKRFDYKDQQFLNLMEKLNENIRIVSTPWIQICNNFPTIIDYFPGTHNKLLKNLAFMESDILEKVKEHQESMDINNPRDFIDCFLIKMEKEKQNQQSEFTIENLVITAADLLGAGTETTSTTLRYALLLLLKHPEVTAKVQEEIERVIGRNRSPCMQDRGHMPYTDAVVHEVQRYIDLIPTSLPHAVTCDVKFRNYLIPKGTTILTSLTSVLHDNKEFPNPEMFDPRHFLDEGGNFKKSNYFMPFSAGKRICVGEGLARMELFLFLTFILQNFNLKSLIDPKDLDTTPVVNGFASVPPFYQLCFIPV
Chain of 3',5'-cyclic-AMP phosphodiesterase 4B (Homo sapiens) (Q07343 whole entry, looked up): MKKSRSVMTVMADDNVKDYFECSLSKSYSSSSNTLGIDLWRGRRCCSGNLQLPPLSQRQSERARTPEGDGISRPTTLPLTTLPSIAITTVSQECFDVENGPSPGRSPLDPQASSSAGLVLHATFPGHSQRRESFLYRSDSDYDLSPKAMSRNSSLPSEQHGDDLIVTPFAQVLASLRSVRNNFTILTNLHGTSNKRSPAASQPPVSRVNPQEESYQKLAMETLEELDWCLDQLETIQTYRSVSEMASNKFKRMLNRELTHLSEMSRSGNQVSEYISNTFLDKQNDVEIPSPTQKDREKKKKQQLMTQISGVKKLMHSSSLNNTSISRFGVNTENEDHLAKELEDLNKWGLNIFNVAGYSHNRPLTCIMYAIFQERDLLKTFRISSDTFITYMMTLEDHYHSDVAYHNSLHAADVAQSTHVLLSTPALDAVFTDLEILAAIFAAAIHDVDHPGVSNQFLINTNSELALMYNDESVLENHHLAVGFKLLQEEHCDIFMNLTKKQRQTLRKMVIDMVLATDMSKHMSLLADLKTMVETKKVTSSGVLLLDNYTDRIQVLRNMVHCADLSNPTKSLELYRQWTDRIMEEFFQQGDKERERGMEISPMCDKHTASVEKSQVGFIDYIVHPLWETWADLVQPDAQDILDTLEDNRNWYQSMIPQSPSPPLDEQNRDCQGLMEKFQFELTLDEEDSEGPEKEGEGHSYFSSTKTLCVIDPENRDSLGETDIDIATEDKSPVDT
Chain of Cytochrome P450 1A2 (Homo sapiens) (P05177 whole entry, looked up): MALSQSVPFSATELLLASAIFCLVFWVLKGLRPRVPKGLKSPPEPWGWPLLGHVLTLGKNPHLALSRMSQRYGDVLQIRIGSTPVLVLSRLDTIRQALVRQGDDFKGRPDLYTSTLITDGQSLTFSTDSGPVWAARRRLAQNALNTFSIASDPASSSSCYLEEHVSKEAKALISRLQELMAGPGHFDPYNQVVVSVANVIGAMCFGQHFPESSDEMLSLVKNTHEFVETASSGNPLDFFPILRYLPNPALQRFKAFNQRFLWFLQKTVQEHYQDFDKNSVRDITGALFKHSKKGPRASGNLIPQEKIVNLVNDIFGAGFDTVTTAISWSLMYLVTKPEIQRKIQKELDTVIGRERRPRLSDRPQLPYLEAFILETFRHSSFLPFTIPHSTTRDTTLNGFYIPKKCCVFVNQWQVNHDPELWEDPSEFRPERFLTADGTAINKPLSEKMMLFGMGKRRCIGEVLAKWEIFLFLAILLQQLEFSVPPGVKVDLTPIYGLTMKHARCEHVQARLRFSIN
Chain of Cytochrome P450 2D6 (Homo sapiens) (P10635 whole entry, looked up): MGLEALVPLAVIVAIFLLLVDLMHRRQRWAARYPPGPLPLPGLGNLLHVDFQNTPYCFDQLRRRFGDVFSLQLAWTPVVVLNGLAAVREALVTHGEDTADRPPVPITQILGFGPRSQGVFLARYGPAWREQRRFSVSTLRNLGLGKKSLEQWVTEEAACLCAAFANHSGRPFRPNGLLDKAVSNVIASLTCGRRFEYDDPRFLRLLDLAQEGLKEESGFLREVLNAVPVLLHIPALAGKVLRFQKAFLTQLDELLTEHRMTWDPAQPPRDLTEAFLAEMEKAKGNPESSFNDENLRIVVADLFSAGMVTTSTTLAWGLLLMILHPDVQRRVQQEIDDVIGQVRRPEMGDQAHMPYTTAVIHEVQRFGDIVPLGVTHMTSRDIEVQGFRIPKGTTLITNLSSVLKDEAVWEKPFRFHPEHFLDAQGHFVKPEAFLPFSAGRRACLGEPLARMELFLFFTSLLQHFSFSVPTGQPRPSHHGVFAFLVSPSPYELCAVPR

c1ccc2c[n+](Cc3ccnc4ccccc34)ccc2c1
inactive: activity change, negative = inhibition [2] 12.4% | activity change, negative = inhibition [3] -21.8% [at 2.29 µM] | activity, negative = inhibition [4] -6.6% | Potency [5] > 46 µM | Potency [6] > 9.22 µM | Potency [7] | Potency [8] | Potency [9]
active: Potency [1] 8.58 µM | Potency [10] 3.16 µM

Cc1ccc(S(=O)(=O)Nc2ccccc2C=O)cc1
active: Potency [12] 5.01 µM
inactive: Potency [1] > 11.4 µM | activity change, negative = inhibition [2] -0.783% | Potency [3] | activity, negative = inhibition [4] 24% | Potency [5] > 46 µM | Potency [6] > 9.22 µM | Potency [7] | Potency [8] | Potency [11]

Cc1c2cccc(Sc3ccccc3)c2c2c3c(cccc13)[S+](c1ccccc1)C2 (stereo unspecified)
active: Potency [11] 2.51 µM | Potency [12] 0.0631 µM
inactive: Potency [1] > 11.4 µM | activity change, negative = inhibition [2] -7.04% | activity change, negative = inhibition [3] -17.3% [at 2.29 µM] | activity, negative = inhibition [4] 2.31% | Potency [5] > 46 µM | Potency [6] > 9.22 µM | Potency [7] | Potency [8] | Potency [9] | activation [13] -19.6%

c1ccc(/C(=N/Nc2nc3ccccc3s2)c2ccccn2)cc1
inactive: Potency [1] > 11.4 µM | activity change, negative = inhibition [2] -20.5% | activity, negative = inhibition [4] -1.49% | Potency [5] > 46 µM | Potency [6] > 9.22 µM | Potency [7] | Potency [8] | Potency [9]
active: Potency [3] 3.16 µM

CN(C)C[C@H]1CCC2=C(C1=O)C(c1ccc(Cl)c(Cl)c1)C1=C(CC[C@H](CN(C)C)C1=O)O2
inactive: Potency [1] > 11.4 µM | activity change, negative = inhibition [2] 0.767% | activity change, negative = inhibition [3] -2% [at 2.29 µM] | activity, negative = inhibition [4] 13.6% | Potency [5] > 46 µM | Potency [6] > 9.22 µM | Potency [7] | Potency [8] | Potency [9]

N#CC(C#N)=NNc1ccc2cn[nH]c2c1
active: Potency [3] 1.26 µM | Potency [11] 2.51 µM
inactive: Potency [1] > 11.4 µM | activity change, negative = inhibition [2] 1.21% | activity, negative = inhibition [4] -12% | Potency [5] > 46 µM | Potency [6] > 9.22 µM | Potency [7] | Potency [8] | Potency [9]

Oc1ccc(Cc2cc(Cl)cc(Cl)c2O)cc1Cl
active: Potency [3] 1.58 µM | Potency [11] 0.199 µM | Potency [12] 1.26 µM
inactive: Potency [1] > 11.4 µM | activity change, negative = inhibition [2] -21.8% | activity, negative = inhibition [4] -9.97% | Potency [5] > 46 µM | Potency [6] > 9.22 µM | Potency [7] | Potency [8] | Potency [9]
